# Reference: PubChem BioAssay (NCI)
# The panel holds about 79,000 compounds, 15% with a hit somewhere; the sample as a whole holds those more often. Active and inactive are the calls of the source. Rule as the data show it: active = growth inhibition above about 70%; inactive = the rest.
# Assay: NCI Yeast Anticancer Drug Screen. Data for the bub3 strain (AID 167)
# Conditions: S. cerevisiae bub3 mutant strain, at 5.0 µM (retest, dose inferred, filed as 0.5), hits give high values
# Protocol: Growth inhibition of yeast strains with defined genetic alterations is measured as a screen for potential anti-cancer activity. Selected strains with alterations in DNA damage repair or cell cycle control were exposed to compounds and growth inhibition was measured relative to vehicle treated controls. The strain used in this assay is bub3
row,Structure (SMILES),growth inhibition
1,O=[N+]([O-])c1ccc(NP(=S)(Nc2ccc([N+](=O)[O-])cc2)c2ccccc2)cc1,64% (inactive)
2,CC[CH2][Pb]([CH2]CC)([CH2]CC)[O]C(C)=O,99% (active)
3,[Se]C1=NCCN1,4% (inactive)
4,CN1CCN(c2ccc3nc(-c4ccc5nc(CCCc6ccc(N(CCCl)CCCl)cc6)[nH]c5c4)[nH]c3c2)CC1,99% (active)
5,CC(C)(C)OOC(=O)/C=C\C(=O)OOC(C)(C)C,2% (inactive)
6,CC(=O)[O-].O=C([CH-]C(=O)c1ccccc1)c1ccccc1.O=C([CH-]C(=O)c1ccccc1)c1ccccc1.[Y+3],21% (inactive)
7,[N-]=[N+]=NS(=O)(=O)c1ccccc1S(=O)(=O)N=[N+]=[N-],-2% (inactive)
8,O=C(O)C(Br)C(Br)C(=O)O.[Ag] (stereo not given),99% (active)

# Same assay, conditions: S. cerevisiae bub3 mutant strain, at 50.0 µM (retest, dose inferred, filed as 5.0), hits give high values
row,Structure (SMILES),growth inhibition
1,O=[N+]([O-])c1ccc(NP(=S)(Nc2ccc([N+](=O)[O-])cc2)c2ccccc2)cc1,90% (active)
2,CC[CH2][Pb]([CH2]CC)([CH2]CC)[O]C(C)=O,100% (active)
3,[Se]C1=NCCN1,96% (active)
4,CN1CCN(c2ccc3nc(-c4ccc5nc(CCCc6ccc(N(CCCl)CCCl)cc6)[nH]c5c4)[nH]c3c2)CC1,99% (active)
5,CC(C)(C)OOC(=O)/C=C\C(=O)OOC(C)(C)C,0% (inactive)
6,CC(=O)[O-].O=C([CH-]C(=O)c1ccccc1)c1ccccc1.O=C([CH-]C(=O)c1ccccc1)c1ccccc1.[Y+3],21% (inactive)
7,[N-]=[N+]=NS(=O)(=O)c1ccccc1S(=O)(=O)N=[N+]=[N-],97% (active)
8,O=C(O)C(Br)C(Br)C(=O)O.[Ag] (stereo not given),99% (active)

# Same assay, conditions: S. cerevisiae bub3 mutant strain, at 50.0 µM, hits give high values
row,Structure (SMILES),growth inhibition
1,NNC(=O)c1ccc(N)cc1,4.75% (inactive)
2,O=[N+]([O-])c1ccc(NP(=S)(Nc2ccc([N+](=O)[O-])cc2)c2ccccc2)cc1,95% (active)
3,O.O.O=Cc1ccccc1O.O=Cc1ccccc1O.[Co],92.5% (active)
4,CC(C)CCC(=O)c1ccoc1,5.45% (inactive)
5,CC[CH2][Pb]([CH2]CC)([CH2]CC)[O]C(C)=O,90.6% (active)
6,[Se]C1=NCCN1,84% (active)
7,COc1ccc2c(c1O)[C@@]13C=C(O)C(=O)C=C1[C@@H](C2)N(C)CC3,-2.6% (inactive)
8,O=C1CC(c2cccc(Br)c2)n2cccc21 (stereo not given),13.8% (inactive)
9,CC(=O)O.CC(=O)O.CC(=O)O.CC(=O)O.CC(=O)O.CC(=O)O.O.[Ti].[Ti],-10.1% (inactive)
10,C[CH2][Sn]([CH2]C)([O]C(=O)c1ccccc1F)[O]C(=O)c1ccccc1F,22.8% (inactive)
11,CN1CCN(c2ccc3nc(-c4ccc5nc(CCCc6ccc(N(CCCl)CCCl)cc6)[nH]c5c4)[nH]c3c2)CC1,91.7% (active)
12,c1ccc(CN2C3CCCC2CC(c2ccccc2)C3)cc1 (stereo not given),65.7% (inactive)
13,CC(C)(C)OOC(=O)/C=C\C(=O)OOC(C)(C)C,9.7% (inactive)
14,CC(=O)[O-].O=C([CH-]C(=O)c1ccccc1)c1ccccc1.O=C([CH-]C(=O)c1ccccc1)c1ccccc1.[Y+3],92% (active)
15,CC(=O)Oc1ccc([As](=O)(O)O)cc1,10.4% (inactive)
16,CC(=N\O)/C(C)=N/O.CC(=N\O)/C(C)=N/O.[Ni],5.4% (inactive)
17,CCCCOc1ccc([As](=O)(O)O)cc1,16.1% (inactive)
18,CC(F)C(N)C(=O)O (stereo not given),-0.1% (inactive)
19,COc1cccc2c1C(=O)c1c(O)c3c(c(O)c1C2=O)CC(O)(C(=O)CO)CC3OC1CC(N2CCOCC2C#N)C(O)C(C)O1 (stereo not given),88.2% (active)
20,c1cc(CCN2CCCCC2)ccn1,-21.4% (inactive)
21,O=C(CCl)Nc1ccccc1Cl,55.8% (inactive)
22,[N-]=[N+]=NS(=O)(=O)c1ccccc1S(=O)(=O)N=[N+]=[N-],49.1% (inactive)
23,O=C(O)C(Br)C(Br)C(=O)O.[Ag] (stereo not given),98.8% (active)
24,C/C=C1/CN2CCC34c5ccccc5N(C)C23C2CC1C4(C(=O)OC)C(O)O2 (stereo not given),-8.4% (inactive)
